15 molecules from PubChem BioAssay (NCATS) can be followed below.

Several values for one entry are separate records, joined by “and”; a condition that tells them apart may be missing. Equal entries are not always repeated. Results filed as inconclusive are left out. A number with no mark means an inactive call. The call rests on the fitted dose curve.
On the % scale 0 is the no-effect control and ±100 the full control effect.

The assay in a line: qHTS Assay for Lipid Storage Modulators (AID 1519). The conditions noted are these: Drosophila S3 cells, BODIPY lipid droplet/cell ratio, laser cytometry; at 57.5 µM (top of the series); cells loaded with oleic acid. The gist of the method:
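Cells seeded at 5,000 per well were treated with compounds over a concentration series and loaded with oleic acid (400 uM, as added). Lipid droplet fluorescence (488 nm excitation, 500-530 nm channel) was read by laser-scanning cytometry and normalized to 20 uM Triacsin C.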
On the technique in general: Quantitative high-throughput screening tests each substance at several concentrations.
`CC(C)(C#N)O[C@H]1OC(CO)C(O)C(O)C1O` (stereo not given in full): the activity change, negative = inhibition was 4.98%.
Under `CC1CC2CC(=O)C3CCCN4CCCC2[C@]34C1` (stereo not given in full) stands 3.72%; under `CC1CC[C@]2(NC1)OC1CC3C4CC=C5CC(O)CC[C@@]5(C)C4CC[C@]3(C)C1C2C` (stereo not given in full), 2.46%.
The same measure for `CNC(=O)Oc1cccc2c1OC(C)(C)C2`: 4.9%; for `NC(CO)Cc1ccccc1` (stereo not given): 8.6%; for `O=C(O)c1nn(Cc2ccc(Cl)c(Cl)c2)c2ccccc12`: 4.27%.
Under `CNc1ccccc1C(=O)O` stands -0.857%.
On to `CC(N)C(O)c1ccc(O)c(O)c1` (stereo not given), for which the activity change, negative = inhibition is 9.23% and 2.97%.
Under `C[C@@]12CC(c3ccoc3)OC(=O)C1CC[C@@]1(C)C2C2C=C[C@@]1(O)C(=O)O2` (stereo not given in full) stands 2.16%.
Under `CC(=O)OC1C(=O)[C@]2(C)C(O)CC3OC[C@]3(OC(C)=O)C2[C@@H](OC(=O)c2ccccc2)[C@]2(O)CC(O)C(C)=C1C2(C)C` (stereo not given in full) stands 0.522%.
In the case of `Cc1c(O)c(O)cc2c1CC=C1[C@]3(C)CC[C@]4(C)CC[C@@](C)(C(=O)O)CC4[C@]3(C)CC[C@]12C` (stereo not given in full), the activity change, negative = inhibition is -4.4%.
Under `N#C/C(=C\c1cccc(O)c1)C(=O)O` stands 5.07%; under `CC(=O)C1CCC2C3CCC4CC(O)CCC4(C)C3CC(O)C12C` (stereo not given), -2.59%; under `COc1cc2c(cc1OC)[C@@H]1C(=O)c3ccc(O)c(CC=C(C)C)c3OC1CO2` (stereo not given in full), 7.74%.
The same measure for `C[C@@]12CCC3C(CC[C@@H]4CC(O)CC[C@@]34C)C1CCC2O` (stereo not given in full): 5.33%.
